This is a sample that favours compounds with a hit; in the whole collection about 3.7% have one here.
tim10-1 inh = inhibits growth of tim10-1 mutant yeast | S. cerevisiae tim10-1 ts strain growth, BacTiter-Glo, 24 h | actives 2.2% (n = 330,000) | inhibition, % at 20 µM | AID 463190;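 active = inhibition of at least 40%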;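 also: mutant grown at 25 °C; 0% = DMSO wells with yeast and 100% = wells holding no yeast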
NALP3 yeast inh = inhibitors of NALP3 inflammasome in yeast; actives 0.39% (n = 330,000); AID 2825; Yeast reconstituted NLRP3/ASC/caspase-1, beta-gal luminescence, 24 h; inhibition, % at 10 µM;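 active = inhibition of 50% or more; inactive = inhibition below 50%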;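 also: plate controls were induced DMSO wells for no effect and uninduced yeast grown without galactose for full effect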
TIM10 inh = TIM10 yeast growth inhibition. inhibition, % at 10 µM. S. cerevisiae TIM10 strain growth, BacTiter-Glo luminescence, 24 h. actives 1.4% (n = 330,000);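 active = inhibition of 40% or more at the single tested concentration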;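 also: wild-type TIM10 isogenic control strain grown at permissive 25 °C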
PfHsp90 set2 = growth inhibition of yeast expressing Plasmodium Hsp90; S. cerevisiae expressing PfHsp90, BacTiter-Glo ATP, 48 h; yeast lacking PDR1 and PDR3 efflux regulators; inhibition, % at 9.4 µM; actives 0.32% (n = 310,000);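 active = every replicate shows inhibition above about 80%, whatever the replicate mean, limit read from the data; inconclusive = mean inhibition reaches the set limit but some replicate falls short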;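 also: 0% = DMSO neutral controls and 100% = 20 µM radicicol positive controls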
tim23-1 inh = growth inhibitors of tim23-1 mutant yeast | inhibition, % at 20 µM | actives 1.3% (n = 330,000) | S. cerevisiae tim23-1 growth, BacTiter-Glo luminescence, 24 h | AID 463212;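 active = growth inhibition of the mutant yeast at or above 50%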;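 also: temperature-sensitive mutant grown at 25 °C; plate controls were DMSO-treated mutant yeast for no effect and medium wells lacking yeast for full effect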
tim23-1 confirm = tim23-1 yeast growth inhibition, confirmed; shares compounds with tim23-1 inh; S. cerevisiae tim23-1 growth, BacTiter-Glo luminescence, 24 h; inhibition, % at 20 µM; actives 83% (n = 4,400);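 active = inhibition above about 39% in either of two replicate wells at 20 µM, limit read from the data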;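 also: temperature-sensitive tim23-1 mutant grown at 25 °C; 0% = DMSO wells with yeast and 100% = medium wells without yeast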
* hit, by the source's call; ? = inconclusive; / = not tested or not shown.

SMILES | tim10-1 inh | NALP3 yeast inh | TIM10 inh | PfHsp90 set2 | tim23-1 inh | tim23-1 confirm
C=CCN1C(=O)/C(=C/c2ccc(Br)s2)C(=O)NC1=S | 21 | 13 | 17 | ? | 56* | 72*
COc1cccc(C2CC3C(=O)C=CC2N3Cc2ccccc2)c1 (configuration not stated) | 38 | 26 | 40 | 4 | 55* | 47*
COc1ccc(OC)c(CN2CCCC(C(=O)c3sccc3C)C2)c1 (configuration not stated) | 3 | 7 | -28 | -1 | 9 | /
O=C1/C(=C\c2ccncc2)N2CCC1CC2 | -1 | 25 | -9 | / | 17 | /
O=Cc1cn(Cc2cccc(F)c2)c2ccccc12 | 12 | 33 | -8 | -52 | 15 | /
CC1=Nc2ccccc2/C1=C/c1c(O)[nH]c(=O)[nH]c1=O | -11 | 12 | 0 | 18 | 2 | /
O=C1C(=O)c2cccc3cccc1c23 | -13 | -23 | 11 | -14 | 15 | /
CCC(C)(C)n1nnnc1C(c1cccs1)N1CC=C(c2ccc(F)cc2)CC1 (configuration not stated) | 21 | 9 | 39 | -4 | 57* | 52*
CC1CCCC(NC(=O)CNC(=S)N2CC3CC(C2)c2cccc(=O)n2C3)C1C (configuration not stated) | 18 | -9 | 4 | 6 | 8 | /
COc1nc(NCC2CCCO2)nc(N2CC3CC(C2)c2cccc(=O)n2C3)n1 (configuration not stated) | 5 | 4 | -12 | 5 | 8 | /
CCCCCCCCc1ccc(O)cc1 | 17 | 15 | -2 | 20 | 51* | 40*
CCOC(=O)C(=O)NC1CCSC1=O (configuration not stated) | 7 | 1 | 7 | -6 | 20 | /
NS(=O)(=O)c1ccc(N=Cc2c(O)n(C3CCCCC3)c(=O)n(C3CCCCC3)c2=O)cc1 | 24 | 15 | 32 | -6 | 52* | 46*
CC(C)(C)c1ccc(O)c(N=Cc2c(O)ccc3ccccc23)c1 | 14 | 25 | 37 | -15 | 51* | 54*
CCN1CCN(C(=O)COc2ccc3c(c2)C(=O)CC2(CCN(C(C)=O)CC2)O3)CC1 | 14 | 2 | -4 | / | 9 | /
COC1C(O)C(C)OC(OC2C(Oc3cccc4c(O)c5c(=O)oc6ccc(C)c7c(=O)oc(c34)c5c67)OC(C)C(O)C2O)C1O (configuration not stated) | / | / | / | -28 | / | /
O=Cc1cn(Cc2ccc(Br)cc2)c2ccccc12 | 27 | 39 | 24 | -53 | 59* | 39
N#Cc1ccccc1Cn1cc(C(=O)c2cccs2)c2ccccc21 | 8 | 2 | 22 | 5 | 61* | 13
COc1ccc2c3c1OC1C(O)C=CC4[C@@H](C2)N(C)CC[C@]314 (some centres not stated) | 11 | -4 | 4 | / | 13 | /
C[N+]12CCC(CC1)C(C(O)(c1ccccc1)c1cccs1)C2 (configuration not stated) | -2 | 1 | 5 | -11 | -9 | /
O=Cc1cn(Cc2c(F)cccc2Cl)nc1-c1ccccc1 | 39 | 35 | 39 | 5 | 55* | 40*
OCC#CC[N+]1(CC#Cc2ccccc2)CCOCC1 | -2 | 9 | -2 | -24 | 5 | /
CCc1ccc(-c2nn(Cc3ccccc3)cc2C=O)cc1 | 33 | 35 | 30 | -42 | 54* | 58*
O=c1c2ccccc2nc(/C=C/c2ccccc2F)n1-c1ccccc1O | 30 | 11 | 33 | 8 | 54* | 48*
CN1C(=O)C(=Cc2ccccc2OCc2ccc(Cl)cc2)C(=O)N(C)C1=O | 18 | 36 | 24 | 8 | 67* | 80*
SMILES | tim10-1 inh | NALP3 yeast inh | TIM10 inh | PfHsp90 set2 | tim23-1 inh | tim23-1 confirm
COC(=O)C(O)(c1ccc(N=Cc2ccccc2O)c(C)c1)C(F)(F)F (configuration not stated) | -2 | 5 | -7 | -38 | 5 | /
O=c1c2ccccc2nc(/C=C/c2ccccc2O)n1-c1ccccc1O | 24 | 22 | 5 | -5 | 9 | /
NC(N)=N/N=C/c1ccc(N(c2ccccc2)c2ccccc2)cc1 | -27 | 26 | 22 | 24 | 71* | 27*
Cc1ccc(S(=O)(=O)Oc2ccccc2C=C2C(=O)N(C)C(=O)N(C)C2=O)cc1 | 33 | 2 | 38 | -4 | 73* | 75*
CCn1c(O)c(C=Nc2ccc(S(N)(=O)=O)cc2)c(=O)n(CC)c1=S | 10 | 7 | 2 | 5 | 10 | /
CC(C)c1ccccc1OCC(=O)N1CCCN(C)CC1 | 2 | 6 | -5 | 12 | 10 | /
N#CC(C#N)=C(C#N)c1ccc(Nc2ccccc2)cc1 | 16 | 8 | -21 | 0 | 57* | 20
COc1cc(/C=C/[N+](=O)[O-])ccc1OC(=O)c1cccnc1 | -63 | 42 | 34 | 109* | 85* | -25

Bioassay records: PubChem BioAssay, several laboratories
